Assay outcomes: PubChem, several laboratories
FXIIa mix inh = inhibitors of human coagulation factor XIIa, pooled mixtures. inhibition, % at 5 µM. P00748. purified FXIIa, fluorogenic substrate. 0.2% of 62,000 active
Target sequence (P00748 20-372 limits assumed): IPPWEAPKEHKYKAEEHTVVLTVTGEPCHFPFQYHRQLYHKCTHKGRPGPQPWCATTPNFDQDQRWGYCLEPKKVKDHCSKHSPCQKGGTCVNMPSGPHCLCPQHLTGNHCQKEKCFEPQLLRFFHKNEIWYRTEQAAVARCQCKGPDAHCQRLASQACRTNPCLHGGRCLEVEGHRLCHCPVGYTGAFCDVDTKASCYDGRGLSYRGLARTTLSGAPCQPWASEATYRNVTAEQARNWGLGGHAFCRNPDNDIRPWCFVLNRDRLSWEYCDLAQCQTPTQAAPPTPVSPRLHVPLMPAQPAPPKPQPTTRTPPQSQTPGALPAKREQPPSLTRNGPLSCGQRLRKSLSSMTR
Target sequence (P00748 373-615 limits assumed): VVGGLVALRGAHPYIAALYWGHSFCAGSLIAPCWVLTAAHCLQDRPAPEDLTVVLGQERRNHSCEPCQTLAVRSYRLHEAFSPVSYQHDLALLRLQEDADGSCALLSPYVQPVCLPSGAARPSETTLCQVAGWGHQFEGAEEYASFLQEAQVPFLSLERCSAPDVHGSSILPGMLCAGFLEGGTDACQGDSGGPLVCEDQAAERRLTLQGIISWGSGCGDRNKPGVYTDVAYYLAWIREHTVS
D1 allo mod = D1 dopamine receptor (human) allosteric modulation; P21728; AID 641; B-score at 10 µM; HEK293 D1, CRE-luciferase, dopamine EC30 potentiation; actives deviate in either direction; 5.9% of 58,000 active;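 active = luminescence count or its row- and column-corrected plate score outside the 99.7% band of the plate's sample wells, on either side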
FXIa inh mix = blocks human factor XIa in pooled compound mixtures | AID 680 | inhibition, % at 5 µM | 0.19% of 62,000 active | purified FXIa, fluorogenic substrate;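 note: each value is inhibition by a whole ten-compound pool holding the compound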
hDAT+cocaine = changed human dopamine transporter uptake under cocaine IC80; B-score at 10 µM; LLC-PK1 hDAT cells, [14C]-dopamine uptake with cocaine IC80; actives deviate in either direction; 1.3% of 110,000 active; Q01959; AID 449768;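 active = Z score or B-score, a plate-position-corrected score, falls beyond the plate's 99.7% confidence bounds, in either direction; inactive = both scores lie inside the 99.7% bounds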
M1 agonist = agonists of M1 muscarinic receptor. 3% of 64,000 active. CHO-M1 cells, Fluo-4 calcium fluorescence, agonist mode; stronger effect = higher value. B-score at 10 µM. AID 626;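 active = fluorescence rise, raw or as B-score row- and column-corrected plate score, outside the 99.7% band of its plate's samples, either direction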
M1 antag = blocks the rat M1 muscarinic receptor response to acetylcholine; P08482; CHO-M1 cells, Fluo-4 calcium, ACh EC80 antagonist mode; stronger effect = lower value; B-score at 10 µM; 3.4% of 64,000 active; AID 628;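 active = calcium fluorescence response, raw or row-and-column corrected B-score, differing from the plate sample mean either way at a set confidence level, mostly lower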
D1 mod confirm = confirmation of human D1 dopamine receptor allosteric modulators | 88% of 2,200 active | shares compounds with D1 allo mod | HEK293 D1 CRE-luciferase, dopamine EC30 potentiation; stronger effect = higher value | luminescence at 10 µM;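 active = luminescence in either of two replicates above the same-plate mean plus 3 SD of the low-dose dopamine control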
D1 no dopamine = secondary test of D1 modulators: activity without dopamine | shares compounds with D1 allo mod | HEK293 D1 CRE-luciferase, luminescence, no dopamine; stronger effect = higher value | luminescence at 10 µM | 0.8% of 1,900 active; in the data active = luminescence above about 3900
Isoprot counter = alters isoproterenol CRE-luciferase response in HEK293 cells. shares compounds with D1 allo mod. HEK293 D1 CRE-luciferase, isoproterenol EC30 counter-screen. calls only at 10 µM. 63% of 2,200 active;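 active = luminescence in either replicate above plate mean of wells with a partly effective reference agonist dose plus 3 SD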;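 note: isoproterenol raises cAMP through native beta-adrenoceptor Gs so signal bypasses D1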
A number is an active result; - = inactive; . = no result shown; + = active, no number. Hits are enriched below; roughly 7.4% of the tested compounds scored in any of these assays. Cut-off read from the data, not from the text of the source, unless noted: active = inhibition above about 20% (passing the limit was not always enough); inactive = the rest.

SMILES	FXIIa mix inh	D1 allo mod	FXIa inh mix	hDAT+cocaine	M1 agonist	M1 antag	D1 mod confirm	D1 no dopamine	Isoprot counter
CCSc1ncnc2c1oc1ccccc12	-	12	-	-	-	-	11660	-	+
COC(=O)c1cc(OC)c(OC)cc1NC(=O)c1c(-c2ccccc2Cl)noc1C	-	-	-	-	-	-	.	.	.
Cc1nc2cccc(C(=O)NC3CCCCC3)c2o1	-	14	-	-	-	-	19668	.	+
COc1ccc(C2CC(=O)c3cnc(NC(=O)c4ccccc4OC)nc3C2)c(OC)c1 (configuration not stated)	-	6.54	-	-	-	-	15748	-	+
C=COCCn1c(=N)n(CCC)c2ccccc21	-	-	-	-	-	-	.	.	.
COCCCNc1nc(-c2ccncc2)nc2ccccc12	.	5.68	.	-	-	-	6996	.	+
CCCOc1ccc(Oc2cc(C)nc(SC)n2)nn1	.	.	.	-	.	.	.	.	.
CCOC(=O)c1c(/N=C/N(C)C)sc(C(=O)OC)c1C	-	3.7	-	-	-	-	8988	.	+
O=c1c2c(C(F)(F)F)cc(C(F)(F)F)nc2[nH]n1-c1ccccc1	.	.	.	-	.	.	.	.	.
COc1ccc(-c2noc(CSc3nnc(Cc4ccccc4)n3-c3cccc(C)c3)n2)cc1OC	-	-	-	-	-	-	.	.	.
CC(NC(=O)Nc1ccccc1)C(c1cccs1)N1CCN(C)CC1 (configuration not stated)	-	-	-	-	-	-	.	.	.
Cn1c(SCc2ccccc2F)nc2cccnc21	-	7.4	-	-	-	-	7412	-	+
Cc1ccc(NC(=O)C2CCCN(S(=O)(=O)c3cccs3)C2)cc1 (configuration not stated)	-	-	-	-	-	-	.	.	.
O=c1nc2scc(-c3ccccc3)n2c2ccccc12	-	3.39	-	-	-	-	17356	-	-
CC1(C)Cc2c(C#N)c(N)sc(=S)c2CO1	-	9.11	-	-	-	-	17212	-	+
Cc1noc(C)c1CSc1ncnc2ccccc12	-	3.9	-	-	-	-	7560	-	-
N/C(CC(=O)NCCOc1ccccc1)=N\O	-	-	-	-	-	-	.	.	.
CC1(c2ccc3noc(-c4ccccc4)c3c2)OCCO1	-	-	-	-	-	-	.	.	.
CCOC(=O)C1=NNC(C(=O)c2ccc(OC)cc2)C1c1ccccc1 (configuration not stated)	.	.	.	-	.	.	.	.	.
Cc1csc(SCC(=O)Nc2sc3c(c2C#N)CCC3)n1	.	.	.	-	.	.	.	.	.
O=c1o[nH]c(-c2ccccc2)c1C1=NCCCCC1	-	9	-	-	-	-	-	-	-
O=C(O)C1CCCN(S(=O)(=O)c2ccc(Br)cc2)C1 (configuration not stated)	.	.	.	-	.	.	.	.	.
CCOC(=O)c1c(-c2ccsc2)csc1N	-	7.48	-	-	-	-	8708	-	-
CNc1nn(-c2cccc(Cl)c2)nc1N	-	4.2	-	-	-	-	8344	-	-
Brc1ccc(-c2nn3c(Cc4ccccc4)nnc3s2)o1	-	3.81	-	-	-	-	11236	-	-
SMILES	FXIIa mix inh	D1 allo mod	FXIa inh mix	hDAT+cocaine	M1 agonist	M1 antag	D1 mod confirm	D1 no dopamine	Isoprot counter
Cc1cc(NC(=O)C2CCC2)n(-c2ccccn2)n1	.	7.6	.	-	-	-	20484	-	+
C=C(C)CSc1nc2c(c(=O)[nH]c(=O)n2C)n1CCC(C)C	-	11	-	-	-	-	22496	-	+
CCOC(=O)C1CCN(C(=O)c2cn(CCOC)c(=O)c3c2c2ccccc2n3C)CC1	-	-	-	-	-	-	.	.	.
COc1nc(N(C#N)CC(N)=O)nc(N2CCCC2)n1	-	8.4	-	-	-	-	20228	-	+
COc1cc(OC)cc(C(=O)N2CCN(C(=O)c3ccc(OC)c(OC)c3)CC2)c1	-	14	-	-	-	-	19992	-	+
CCSc1nnc(NC(=O)c2nn(C(C)C)c(=O)c3ccccc23)s1	-	-	-	-	-	-	.	.	.
Cc1cccc(-c2nnc3n2N=C(c2ccccc2Br)CS3)c1	-	8.15	-	-	-	-	17404	-	+
O=C(CSc1nnc2scc(-c3ccc(Cl)cc3)n12)NCc1ccc2c(c1)OCO2	-	6.3	-	-	-	-	13884	-	+
Cc1cc(NC(=O)c2sccc2C)n(-c2cccc(Cl)c2)n1	-	4.9	-	-	-	-	12892	-	+
COc1ccc(CCNC(=O)CN2CCC(C)CC2)cc1OC	.	.	.	-	.	.	.	.	.
Cc1ccc2c3c(c(SCC(=O)Nc4nccs4)nc2c1)CCCC3	.	.	.	-	.	.	.	.	.
O=c1/c(=C/c2cccc3ccccc23)sc2ncnn12	-	3.8	-	-	-	-	-	-	-
CCOC(=O)c1c(C)n(C)c2ccc(O)c(CN3CCN(C)CC3)c12	-	-	-	-	-	-	.	.	.
COc1ccc(S(=O)(=O)N2CCc3ccccc32)cc1C(=O)OCc1nnc(-c2ccccc2)o1	-	3.2	-	-	-	-	7576	-	+
O=C(CC(=O)N/N=C\c1c(Cl)cccc1Cl)NCc1ccccc1	.	.	.	-	.	.	.	.	.
COc1ccc(C2C(C#N)=C(N)Oc3n[nH]c(-c4ccccn4)c32)c(OC)c1OC (configuration not stated)	-	11	-	.	-	-	17692	-	+
O=C(C1=C(O)C(=O)N(CCOCCO)C1c1cccs1)c1cccs1 (configuration not stated)	-	-	-	-	-	-	.	.	.
Cc1nc(SCC(=O)O)c2oc3ccccc3c2n1	-	-	-	-	-	-	.	.	.
Cc1cc(=O)oc2cc(OCC(=O)OCC(=O)N3CCc4ccccc43)ccc12	-	-	-	-	-	-	.	.	.
Cn1c(=O)c2c(nc(SCCCO)n2Cc2ccccc2Cl)n(C)c1=O	-	3.87	-	-	-	-	6636	-	-
C=C(C)CSc1nc2c(cc1C#N)CCC2	-	5	-	-	-	-	8952	-	-
CCN(CC)C(=O)c1sc(NC(=O)Cc2cccs2)c(C#N)c1C	-	6.9	-	-	-	-	11496	-	-
Cc1noc(C)c1S(=O)(=O)N1CCCC(C(=O)NCc2ccccn2)C1 (configuration not stated)	-	4.2	-	-	-	-	6380	-	-
COc1ccc(CCNC(=O)CSc2nnc(-c3cccc(C)c3)o2)cc1OC	-	-	-	-	-	-	.	.	.
O=C1CN(C(=O)C2CC2)c2ccccc2N1	.	.	.	-	.	.	.	.	.
COc1ccc(N2C(=O)C(CC(=O)O)S/C2=C\C(C)=O)cc1 (configuration not stated)	-	-	-	-	-	-	.	.	.
